TEAD-YAP block – TEAD-YAP interaction inhibition. 1.4% of 640,000 active. AID 1259422. HEK-TIYL cells, TEAD-Gal4/YAP UAS-luciferase luminescence. inhibition, % at 9.12 µM; in the data active = inhibition above about 32%;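 note: 0% = median of test compound wells and 100% = reference inhibitor wells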
FBW7 activator – human FBW7 E3 ligase activation, primary screen. AID 1259310. AlphaScreen FBW7–phospho-cyclin E peptide binding, activator screen. 0.13% of 650,000 active. normalized activity (activation), % at 26.1 µM; in the data active = normalized activity above about 1.9%;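 note: purified mutant Fbw7 with reduced substrate affinity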
GPR151 ag – activates the human receptor GPR151. AID 1508602. activation, % at 11.2 µM. PathHunter beta-arrestin GPR151 cells, luminescence. Q8TDV0. 1% of 650,000 active; in the data active = activation above about 4.9%;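 note: 0% = median of compound wells and 100% = cells with positive control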
Target sequence (Q8TDV0 whole entry, looked up): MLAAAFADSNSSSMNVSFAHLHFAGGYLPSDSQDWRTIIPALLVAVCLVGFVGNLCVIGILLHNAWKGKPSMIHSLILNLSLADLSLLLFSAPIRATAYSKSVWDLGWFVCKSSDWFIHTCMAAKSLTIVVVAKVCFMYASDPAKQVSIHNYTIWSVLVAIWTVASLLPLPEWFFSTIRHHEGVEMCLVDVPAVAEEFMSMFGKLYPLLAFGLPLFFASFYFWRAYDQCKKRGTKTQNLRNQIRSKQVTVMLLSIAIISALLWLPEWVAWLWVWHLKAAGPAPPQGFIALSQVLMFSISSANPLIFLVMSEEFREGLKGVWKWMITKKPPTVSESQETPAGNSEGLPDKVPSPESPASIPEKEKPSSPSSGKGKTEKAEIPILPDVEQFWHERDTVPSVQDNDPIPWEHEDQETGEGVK
MITF primary – inhibitors of human MITF; AlphaScreen MITF homodimerization, bead proximity signal; 0.91% of 650,000 active; O75030; inhibition, % at 2.6 µM; in the data active = inhibition above about 50%;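 note: 0% = vehicle wells with protein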
Numbers without * were called inactive; x = not tested or not shown. Rows were chosen to be rich in hits. Some 3.5% of all compounds tested hit in one or more screens of this group.

SMILES	TEAD-YAP block	FBW7 activator	GPR151 ag	MITF primary
O=c1[nH]c(=O)n(-c2ccccc2Cl)c(O)c1/C=C1\C=CC=N1	61*	0	-1	11
COc1ccccc1CNC(=O)c1oc2ccc3c(c2c1C)C(=O)CC(C)(C)O3	-28	0	0	-10
O=C(Cc1ccc(Br)cc1)Nc1ccncc1	50*	0	2	-5
Cc1cc(NC(=O)CSc2nc3ccccc3c(=O)n2CCC(=O)N2CCN(c3ccccc3)CC2)n[nH]1	-3	0	2	-2
Cn1cccc1/C=C(\C(=O)c1ccccc1)N1C=CC=CC1=C(C#N)C#N	61*	0	0	-5
CC(C)NC(=O)c1cnn(-c2ccccc2)c1NC(=O)c1ccccc1Cl	7	0	0	9
Cc1cc(C)nc(N/N=C/c2sc(N3CCOCC3)nc2-c2ccccc2)n1	46*	0	2	5
COc1ccc(C(=O)NC(c2ccc(C)cc2)c2cc(Cl)c3cccnc3c2O)cc1 (stereo not given)	10	0	1	15
O=C(COc1ccc(Cl)cc1Br)Nc1nccs1	89*	0	-8	-2
c1ccc2[nH]c(CNc3nc(Nc4ccc(-n5ccnc5)cc4)nc4c3ncn4C3CCCCC3)nc2c1	-24	0	-2	-9
CN(C(=O)c1ccc(=O)[nH]c1)C(c1ccccc1)c1ccccc1	-3	0	0	1
CCN1/C(=C/c2ccc3ccccc3[n+]2CC)Sc2ccc(C)cc21	79*	-1	0	-9
COc1cccc(C2CC(=O)N3C(=C2C#N)SCC3(O)c2ccc(F)cc2)c1 (stereo not given)	-11	0	0	1
COc1ccc(OC)c(C(=O)CSc2ncn[nH]2)c1	-9	0	3	8
O=C(CCl)N=c1sccn1Cc1ccccc1Cl	39*	0	-2	11
CCOC(=O)c1c(N)sc(C(=O)Nc2ccccc2F)c1C	48*	0	-6	-8
c1cncc(Nc2nc(NCc3nc4ccccc4[nH]3)c3ncn(C4CCCCC4)c3n2)c1	70*	0	-1	2
O=C(N1CCCCCC1)N1c2ccccc2C=Cc2ccccc21	36*	0	0	5
NC(=O)c1ccccc1Nc1cc(NC(=O)Cc2ccc(F)cc2)ncc1F	15	0	-1	15
COc1ccc2ccccc2c1CN1CCN(C)C(CCO)C1 (stereo not given)	-1	0	1	-1
O=c1c2c3c(sc2[nH]c(=S)n1-c1ccccc1)CCC3	0	2	1	11
O=C1CC(C(=O)Nc2ccc([N+](=O)[O-])cc2)C2(CCCCC2)O1 (stereo not given)	2	0	1	-21
CCCCc1nc2sc3c(N4CCCC4)ncnc3c2c2c1COC(C)(C)C2	-2	0	0	-8
COc1ccc(OC)c(NC(=O)C2CCCC2)c1	-3	25*	0	8
COc1ccc(N2C(=O)c3ccccc3NC2c2ccc(-c3ccc([N+](=O)[O-])cc3)o2)cc1 (stereo not given)	41*	0	0	-4
SMILES	TEAD-YAP block	FBW7 activator	GPR151 ag	MITF primary
CC(=O)c1ccccc1OCc1nnc(-c2ccccc2)o1	-34	0	0	0
O=C(COc1ccc(Br)cc1Cl)Nc1ncn[nH]1	46*	0	-1	-6
OC1CCC(Nc2nccc(NCc3cccc(C(F)(F)F)c3)n2)CC1 (stereo not given)	48*	0	1	4
COC(=O)CCCN1C(=O)c2cccc3c(N4CCOCC4)ccc(c23)C1=O	53*	0	0	-4
COc1ccc(NC(=O)Nc2cc(C)ccn2)cc1	41*	0	-3	6
Cc1ccc(C)c(N=Cc2ccc(O)cc2O)c1	11	1	0	-24
O=C(NC(c1ccc(Cl)cc1)c1ccc2cccnc2c1O)C1CCCCC1 (stereo not given)	14	1	-1	12
COCCOC(=O)C1=C(C)NC(=S)NC1c1ccc(OC)cc1 (stereo not given)	-6	0	-1	5
CCOC(=O)c1cc2sc(Br)cc2n1CC(=O)N(C)C	34*	0	1	-12
CC(C)n1cnc2c(NCc3ccccc3)nc(NC3CCN(Cc4ccccc4)CC3)nc21	-1	0	2	16
COc1cccc(CN2CCN(C3CCN(Cc4ccccc4)CC3)CC2)c1	15	0	0	22
CCOC(=O)C(C)Sc1nnc(NC(=O)CCCl)s1 (stereo not given)	0	3.4*	1	21
O=S(=O)(Nc1nc2ccccc2s1)c1ccccc1	7	0	-1	12
c1ccc(CNc2nc(Nc3ccc4ncccc4c3)nc3c2ncn3-c2ccsc2)cc1	12	0	-2	2
CCOc1ccc(NC(=O)c2cc([N+](=O)[O-])ccc2N2CCOCC2)cc1	6	0	3	-5
CCOc1ccccc1-c1cc(C(=O)NCCN(C)C)c2ccccc2n1	-2	0	-1	17
COc1ccccc1N1CCN(Cc2cc([N+](=O)[O-])c3cccnc3c2O)CC1	14	-1	-1	18
CSc1nc2ccc3nc(NC(=O)c4ccc(S(=O)(=O)N(C)C5CCCCC5)cc4)sc3c2s1	-5	1	1	9
COc1ccc(C(c2c(C)[nH][nH]c2=O)c2c(C)[nH][nH]c2=O)cc1[N+](=O)[O-]	5	0	0	-13
O=C(N/N=C/c1ccco1)c1cc(Cl)ccc1O	-16	0	-1	2
CCS(=O)(=O)C1=NN2C(=N)/C(=C\c3ccc([N+](=O)[O-])o3)C(=O)N=C2S1	3	-1	0	93*
COc1ccccc1NC(=O)N1CCC(C(=O)Nc2cc(C)cc(C)c2)CC1	0	0	1	-8
C=CCNC(=S)Nc1ccc(NC(C)=O)cc1	-2	0	3	2
CCOC(=O)c1ccc(NC(=O)c2ccc(Br)c(S(=O)(=O)N3CCCCC3)c2)cc1	49*	0	1	-6
CC(C)c1nc2c(-c3cn[nH]c3)cccc2c(=O)[nH]1	32*	0	-1	13
SMILES	TEAD-YAP block	FBW7 activator	GPR151 ag	MITF primary
COc1ccc(N2CCN(CC(=O)N3c4ccccc4CC3C)CC2)cc1 (stereo not given)	5	1	1	65*
CCOc1ccccc1OCC(=O)N/N=C1\CCCC(=O)C1	48*	0	1	-5
CC(=O)Nc1ncc(Cc2ccccc2F)s1	0	0	0	10
CC(=O)Nc1cccc(-c2cnc3c(NCCc4cccnc4)nccn23)c1	65*	0	-2	13
Cc1[nH]c2ccc(-c3nnc(SCC(=O)Nc4cccc([N+](=O)[O-])c4)n3Cc3ccccc3)cc2c1C	1	0	0	-6
COc1ccccc1N1CCN(Cc2cc(Br)c(O)c3ncccc23)CC1	81*	-1	0	43
O=C(CC1C(=O)N(c2ccc(Cl)cc2)C(=S)N1CCc1ccc(Cl)cc1)Nc1ccc(F)cc1 (stereo not given)	-11	2.0*	-1	21
